In PubChem BioAssay (NCATS):
Inconclusive results are not listed. Active and inactive are the calls of the source. Unless noted, the call rests on the fitted dose curve; in most records, active means well fitted curve in either direction with a large enough effect (not every such curve was filed as active); inconclusive means small, poorly fitted or top-dose-only effect, or another doubt; inactive means flat fitted curve, though single readings scatter.

Assays:
[1] = target: Lysosomal acid glucosylceramidase (Homo sapiens) (UniProt P04062); test: Glucocerebrosidase-p2 (AID 348; in the data active means potency below about 10 µM; further: potency means the concentration at half of the fitted maximal effect); conditions: purified GBA, blue fluorogenic substrate, 40 min
Chain of Lysosomal acid glucosylceramidase (Homo sapiens) (P04062 whole entry, looked up): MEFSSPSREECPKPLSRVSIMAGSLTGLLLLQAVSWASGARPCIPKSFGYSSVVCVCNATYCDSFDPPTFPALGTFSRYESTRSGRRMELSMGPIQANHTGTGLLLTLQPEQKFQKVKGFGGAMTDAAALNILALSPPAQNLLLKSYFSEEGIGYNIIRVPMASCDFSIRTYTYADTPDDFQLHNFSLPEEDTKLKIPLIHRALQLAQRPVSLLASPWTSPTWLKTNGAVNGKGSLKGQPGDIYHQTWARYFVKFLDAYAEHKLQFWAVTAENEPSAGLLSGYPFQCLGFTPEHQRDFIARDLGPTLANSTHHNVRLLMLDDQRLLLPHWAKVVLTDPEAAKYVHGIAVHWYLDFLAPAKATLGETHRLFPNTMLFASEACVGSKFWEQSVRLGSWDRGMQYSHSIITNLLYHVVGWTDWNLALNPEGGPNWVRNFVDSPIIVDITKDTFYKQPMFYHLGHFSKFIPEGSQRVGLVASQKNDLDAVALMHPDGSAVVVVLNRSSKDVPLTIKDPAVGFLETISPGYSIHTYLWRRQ
Summary of the method: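 Compounds titrated from 0.6 nM upwards against 0.2 nM enzyme in pH 5.9 citric acid/KH2PO4, taurocholate, tween-20; blue fluorogenic substrate 80 uM, 40 min room temperature, stopped and read Ex 365/Em 440 for AC50.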

[2] = AP1 Signaling Pathway (AID 357); conditions: ME-180 AP-1-bla reporter, EGF-induced, beta-lactamase ratio, 5 h; at 7.69 µM (top of the series) unless noted;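 further: ME-180 reporter cells stimulated with EGF at its EC50 level; on the % scale 0 is the no-effect control and ±100 the full control effect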
Summary of the method: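 Modulation of EGF-driven AP-1 transcription was assessed with a beta-lactamase reporter in ME-180 cells. Compound and EC50 EGF were co-incubated 5 hours at 37 °C before 2.5-hour CCF4 loading at room temperature and dual-emission reading.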

[3] = target: Cytochrome P450 1A2 (Homo sapiens) (UniProt P05177); test: p450-cyp1a2 (AID 410; calls by dose curve; further: potency means the concentration at half of the fitted maximal effect;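 on activity change, negative = inhibition: -100% = full effect of reference inhibitor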); conditions: recombinant CYP1A2, luciferin-ME demethylation, luminescence; series mostly up to 57 µM
Chain of Cytochrome P450 1A2 (Homo sapiens) (P05177 whole entry, looked up): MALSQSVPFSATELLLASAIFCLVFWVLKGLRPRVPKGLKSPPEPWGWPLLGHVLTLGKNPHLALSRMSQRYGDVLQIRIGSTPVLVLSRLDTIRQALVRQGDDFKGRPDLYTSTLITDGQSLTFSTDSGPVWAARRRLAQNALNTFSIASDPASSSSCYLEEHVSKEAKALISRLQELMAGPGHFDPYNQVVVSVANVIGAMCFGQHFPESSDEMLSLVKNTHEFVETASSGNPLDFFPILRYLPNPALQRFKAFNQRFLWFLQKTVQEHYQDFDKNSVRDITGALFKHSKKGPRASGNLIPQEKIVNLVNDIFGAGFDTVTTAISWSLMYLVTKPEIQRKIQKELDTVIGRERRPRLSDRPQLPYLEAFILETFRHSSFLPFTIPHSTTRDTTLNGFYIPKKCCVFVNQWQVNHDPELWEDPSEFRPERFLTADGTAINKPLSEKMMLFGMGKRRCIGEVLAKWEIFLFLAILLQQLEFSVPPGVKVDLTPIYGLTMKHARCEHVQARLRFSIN
Summary of the method: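 Luminescent readout of luciferin formed from Luciferin-ME by human CYP1A2; data normalized against complete inhibition by 57 uM furafylline. Enzyme 20nM, substrate 100uM at Km, 100mM KPO4 buffer, 60 min reaction at room temperature.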

[4] = NFAT Signaling Pathway (AID 444); conditions: Jurkat NFAT-bla M1, carbachol, beta-lactamase ratio, 5 h; at 7.69 µM (top of the series) unless noted;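 further: carbachol stimulus at about its EC50 of 1 µM final; on the % scale 0 is the no-effect control and ±100 the full control effect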
Summary of the method: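 Read-out: CCF4 FRET ratio (460 nm/530 nm) after 1 h RT dye loading, used for %activity and AC50 from titration series. Cells: Jurkat NFAT-β-lactamase/M1 line, treated with compound plus 1 uM carbachol for 5 h, 37 °C.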

[5] = Stat Signaling Pathway (AID 446); conditions: ME-180 SIE beta-lactamase reporter, IL-6 stimulated, 5 h; at 7.69 µM (top of the series) unless noted;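 further: ME-180 cervical cancer cells given 40 pM IL-6 alongside compound; SIE-controlled beta-lactamase reporter measured as 460/530 nm FRET emission ratio; on the % scale 0 is the no-effect control and ±100 the full control effect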
Summary of the method: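 Screening format detects activators and inhibitors alike: ME-180 SIE-bla cells stimulated at 40 pM IL-6 for 5 hrs with compound, then dual-emission beta-lactamase read at 405 nm excitation.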

[6] = target: Glucocorticoid receptor (Homo sapiens) (UniProt P04150); test: GR-EFC Redistribution (AID 451; calls by dose curve; further: potency means the concentration at half of the fitted maximal effect); conditions: CHO-K1 GR-EFC translocation, beta-gal luminescence, 2 h
Chain of Glucocorticoid receptor (Homo sapiens) (P04150 whole entry, looked up, the tested form may be a part): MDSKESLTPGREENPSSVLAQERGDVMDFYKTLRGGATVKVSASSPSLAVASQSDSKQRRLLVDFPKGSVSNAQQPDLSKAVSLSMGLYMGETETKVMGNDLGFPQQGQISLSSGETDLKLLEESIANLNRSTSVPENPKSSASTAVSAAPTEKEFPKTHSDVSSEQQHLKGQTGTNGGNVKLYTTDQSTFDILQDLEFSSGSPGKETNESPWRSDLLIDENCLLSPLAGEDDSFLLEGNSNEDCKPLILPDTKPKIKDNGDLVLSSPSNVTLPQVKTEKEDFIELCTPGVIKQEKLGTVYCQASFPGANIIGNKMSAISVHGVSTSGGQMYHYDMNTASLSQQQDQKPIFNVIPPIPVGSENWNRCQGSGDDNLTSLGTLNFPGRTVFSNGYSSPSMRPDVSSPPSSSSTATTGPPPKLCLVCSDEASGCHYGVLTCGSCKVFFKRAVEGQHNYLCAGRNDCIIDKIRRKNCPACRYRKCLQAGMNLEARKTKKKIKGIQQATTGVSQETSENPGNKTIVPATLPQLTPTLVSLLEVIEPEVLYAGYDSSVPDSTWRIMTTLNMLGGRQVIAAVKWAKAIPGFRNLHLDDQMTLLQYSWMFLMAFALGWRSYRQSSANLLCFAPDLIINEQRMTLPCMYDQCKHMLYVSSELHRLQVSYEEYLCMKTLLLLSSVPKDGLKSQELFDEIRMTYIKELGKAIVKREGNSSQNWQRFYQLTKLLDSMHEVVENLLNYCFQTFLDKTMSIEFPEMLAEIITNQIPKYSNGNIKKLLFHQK
Summary of the method: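 Translocation of GR-ED fusion to nuclear EA restores b-gal, read by luminescence after 1 h room-temperature detection. Engineered CHO-K1 biosensor cells, 1,000/well, exposed 2 h at 37 C to titrations up to 46 uM final.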

[7] = target: Mitogen-activated protein kinase 10 (Mus musculus) (UniProt Q61831); test: JNK3 AlphaScreen Assay (AID 530); conditions: JNK3 lysate, c-Jun phosphorylation; series mostly up to 57.1 µM;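 further: kinase came from lysate of stimulated human HepG2 cells; signal reports phosphorylation of biotinylated GST-cJun 1-79 at Ser73 with 10 µM ATP; on the % scale 0 is the no-effect control and ±100 the full control effect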
Summary of the method: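 Compound titrations were preincubated 15 minutes at room temperature with substrate, antibody and pre-activated JNK3-containing HepG2 lysate. Reactions were started with 10 uM ATP and stopped with EDTA-containing bead buffer for AlphaScreen detection.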

[8] = target: 3',5'-cyclic-AMP phosphodiesterase 4B (Homo sapiens) (UniProt Q07343); test: qHTS Assay for Inhibitors of PDE-IV (AID 607; active means well fitted activation curve with a large enough effect in the main read-out, with a control signal flat, not every such curve was filed as active; further: % of control where 0% means no effect); conditions: HEK293 ACTOne CNG channel cells, membrane potential fluorescence; series mostly up to 22.9 µM
Chain of 3',5'-cyclic-AMP phosphodiesterase 4B (Homo sapiens) (Q07343 whole entry, looked up): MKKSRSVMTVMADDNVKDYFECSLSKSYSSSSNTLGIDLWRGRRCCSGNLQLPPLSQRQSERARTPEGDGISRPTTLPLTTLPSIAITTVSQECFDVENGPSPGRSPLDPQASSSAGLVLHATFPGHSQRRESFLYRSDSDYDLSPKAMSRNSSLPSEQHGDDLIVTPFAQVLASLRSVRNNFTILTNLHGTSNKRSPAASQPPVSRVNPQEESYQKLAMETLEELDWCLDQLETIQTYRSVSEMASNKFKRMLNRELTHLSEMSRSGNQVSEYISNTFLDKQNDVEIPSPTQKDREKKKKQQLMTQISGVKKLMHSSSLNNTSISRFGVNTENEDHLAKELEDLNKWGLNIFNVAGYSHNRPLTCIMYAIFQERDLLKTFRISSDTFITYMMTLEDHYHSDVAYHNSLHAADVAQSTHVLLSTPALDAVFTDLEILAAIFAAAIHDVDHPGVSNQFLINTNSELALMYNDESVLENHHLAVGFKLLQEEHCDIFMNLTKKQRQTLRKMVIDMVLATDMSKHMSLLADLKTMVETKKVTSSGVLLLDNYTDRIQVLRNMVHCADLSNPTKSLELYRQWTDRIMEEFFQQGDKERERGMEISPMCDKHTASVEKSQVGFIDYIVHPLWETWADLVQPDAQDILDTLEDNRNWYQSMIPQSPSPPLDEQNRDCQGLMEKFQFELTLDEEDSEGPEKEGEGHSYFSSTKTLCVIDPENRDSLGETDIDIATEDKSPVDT
Summary of the method: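 The readout is membrane depolarisation from a cAMP-sensing CNG channel, detected with a potential dye at ex 535/em 590. Cells were HEK293-derived (endogenous PDE-IV) at 1000 cells/well, titrated up to 22.9 uM final.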

[9] = target: Cytochrome P450 3A4 (Homo sapiens) (UniProt P08684); test: qHTS Assay for Activators of Cytochrome P450 3A4 (AID 885; active means well fitted curve in the direction sought with a large enough effect; an effect the other way counts as inactive or inconclusive; further: nearly all actives have a fitted effect of over 65% in size; further: potency means the concentration at half of the fitted maximal effect); conditions: recombinant CYP3A4, Luciferin-PPXE luminescence, 60 min; series mostly up to 57.1 µM
Chain of Cytochrome P450 3A4 (Homo sapiens) (P08684 whole entry, looked up): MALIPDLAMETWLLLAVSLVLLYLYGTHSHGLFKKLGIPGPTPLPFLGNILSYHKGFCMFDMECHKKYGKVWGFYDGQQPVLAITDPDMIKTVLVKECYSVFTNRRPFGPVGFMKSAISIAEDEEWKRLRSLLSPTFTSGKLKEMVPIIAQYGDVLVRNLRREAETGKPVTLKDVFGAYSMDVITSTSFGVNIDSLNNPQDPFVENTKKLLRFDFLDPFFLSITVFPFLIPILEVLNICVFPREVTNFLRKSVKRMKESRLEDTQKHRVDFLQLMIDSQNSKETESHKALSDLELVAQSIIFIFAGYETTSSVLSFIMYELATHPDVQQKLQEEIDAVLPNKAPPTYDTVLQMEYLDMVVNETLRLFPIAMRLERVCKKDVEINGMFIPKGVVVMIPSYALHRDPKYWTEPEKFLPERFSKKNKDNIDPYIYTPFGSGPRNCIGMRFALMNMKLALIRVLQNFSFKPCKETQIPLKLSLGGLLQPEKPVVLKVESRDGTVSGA
Summary of the method: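 Steps: enzyme/substrate mix dispensed; compound added, 10 min RT; NADPH regeneration solution added, 60 min RT; luciferin detection buffer stops reaction; 20 min later luminescence measured.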

[10] = Primary qHTS for small molecule stabilizers of the endoplasmic reticulum resident proteome: Secreted ER Calcium Modulated Protein (SERCaMP) assay (AID 1508630; active means well fitted curve in the direction sought with a large enough effect; an effect the other way counts as inactive or inconclusive; further: on the % scale 0 is the no-effect control and ±100 the full control effect); conditions: SH-SY5Y GLuc-SERCaMP (Gaussia luciferase released on ER calcium loss) secretion, thapsigargin, luminescence; series mostly up to 38.4 µM
Summary of the method: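 GLuc-SERCaMP-expressing SH-SY5Y cells, pretreated 16 h with compound, are challenged with thapsigargin to empty ER calcium stores; after 4 h, coelenterazine is added directly to the medium and luminescence is imaged.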

[11] = target: Cytochrome P450 3A4 (Homo sapiens) (UniProt P08684); test: qHTS Assay for Inhibitors and Substrates of Cytochrome P450 3A4 (AID 884; active means well fitted curve in the direction sought with a large enough effect; an effect the other way counts as inactive or inconclusive; further: nearly all actives have a fitted effect of over 50% in size; further: potency means the concentration at half of the fitted maximal effect); conditions: recombinant CYP3A4, Luciferin-PPXE luminescence; series mostly up to 57.1 µM
Summary of the method: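 20 nM human CYP3A4 with 25 uM Luciferin-PPXE (at KM) in 200 mM KPO4, preincubated 10 min with compound; NADPH regeneration started a 60 min RT reaction. Luciferin detected by luminescence, normalized to 57 uM ketoconazole as full inhibition.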

[12] = qHTS Assay for Identification of Small Molecule Agonists for Hypoxia Response Element Signaling Pathway (AID 914; active means well fitted activation curve with a large enough effect in the signal ratio, with a control signal flat, not every such curve was filed as active; the % refers to the signal ratio; further: potency means the concentration at half of the fitted maximal effect; on activation: % of control where 0% means no effect); conditions: ME-180 (cervical carcinoma) HRE-bla reporter, beta-lactamase ratio, CoCl2, 17 h; activation: active compounds read high
Summary of the method: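 HRE-bla ME-180 assay for agonist-like enhancement of an EC50 CoCl2 stimulus: 17 h at 37 degrees Celsius, CCF4 for 2.5 h, ratiometric 460/530 nm signal converted to %Activity and fitted to AC50.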

[13] = target: Glucocorticoid receptor (Homo sapiens) (UniProt P04150); test: GR-GFP Redistribution (AID 450;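 active means compounds whose dose series gives a full or clear partial fitted curve of increased nuclear translocation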; further: potency means the concentration at half of the fitted maximal effect); conditions: U2OS GR-GFP nuclear translocation, laser cytometry, 2 h
[14] = target: Cytochrome P450 2C19 (Homo sapiens) (UniProt P33261); test: qHTS Assay for Inhibitors and Substrates of Cytochrome P450 2C19 (AID 899; active means well fitted curve in the direction sought with a large enough effect; an effect the other way counts as inactive or inconclusive; further: potency means the concentration at half of the fitted maximal effect; nearly all actives have a fitted effect of over 60% in size); conditions: recombinant CYP2C19, luciferin-H EGE luminescence; series mostly up to 57.1 µM
Chain of Cytochrome P450 2C19 (Homo sapiens) (P33261 whole entry, looked up): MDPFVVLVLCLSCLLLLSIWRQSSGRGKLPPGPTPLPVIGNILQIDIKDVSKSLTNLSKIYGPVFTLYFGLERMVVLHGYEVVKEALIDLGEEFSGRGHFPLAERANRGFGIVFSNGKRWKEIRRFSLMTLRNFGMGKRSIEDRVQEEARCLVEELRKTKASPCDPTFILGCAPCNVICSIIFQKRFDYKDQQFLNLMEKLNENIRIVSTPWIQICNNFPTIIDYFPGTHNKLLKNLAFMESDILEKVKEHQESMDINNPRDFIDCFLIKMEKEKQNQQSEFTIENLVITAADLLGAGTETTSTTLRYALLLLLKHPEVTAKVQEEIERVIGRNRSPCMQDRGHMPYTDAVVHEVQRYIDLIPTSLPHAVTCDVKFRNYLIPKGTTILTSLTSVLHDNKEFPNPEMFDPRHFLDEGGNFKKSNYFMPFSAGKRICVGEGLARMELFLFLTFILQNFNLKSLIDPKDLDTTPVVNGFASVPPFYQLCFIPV
Summary of the method: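 5nM enzyme + 10uM Luciferin-H EGE (=KM), 50mM KPO4; cpd pin-transferred, 10 min 37C; NADPH regen, 60 min 37C; stopped w/ luciferin detection reagent, 20 min; luminescence. Normalized to 57uM ketoconazole (AC100).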

[15] = Confirmation and Secondary Assay for Modulators of Hemoglobin Beta Chain Splicing at IVS2 654 locus (AID 910; active means well fitted curve in the direction sought with a large enough effect; an effect the other way counts as inactive or inconclusive;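 further: HeLa cells stably carrying EGFP split by mutant beta-globin IVS2-654 intron; per-well total GFP intensity by laser scanning cytometry after 2-day treatment; % of control where 0% means no effect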); conditions: HeLa EGFP-654 splicing reporter, GFP fluorescence, 48 h; series mostly up to 38.3 µM
Summary of the method: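 Readout: per-well total peak green fluorescence (488 nm ex, 500–520 nm em) from objects 5–250 µm, reflecting correct splicing of an EGFP-654 reporter. Compounds were applied for 2 days at 37 °C to overnight-plated HeLa EGFP-654 cells; controls were DMSO and 500 nM IVS2-654 PNA.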

[16] = Confirmation and Secondary Assay for Modulators of Hemoglobin Beta Chain Splicing at IVS2 705 locus (AID 930; active means well fitted curve in the direction sought with a large enough effect; an effect the other way counts as inactive or inconclusive;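 further: HeLa cells stably expressing the EGFP-705 splicing reporter; GFP fluorescence per well restored by corrected splicing of the IVS2-705 intron in EGFP; % of control where 0% means no effect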); conditions: HeLa EGFP-705 splicing reporter, GFP fluorescence, 48 h; series mostly up to 38.3 µM
Summary of the method: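 HeLa IVS2-705 EGFP reporter cells, 500/well, compound 2 d at 37C; correct splicing yields fluorescent EGFP. Control: 500 nM antisense PNA. Read-out: total peak GFP intensity.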

[17] = target: Ubiquitin carboxyl-terminal hydrolase 1 (Homo sapiens) (UniProt O94782); test: Inhibitors of USP1/UAF1: Pilot qHTS (AID 504865; active means well fitted curve in the direction sought with a large enough effect; an effect the other way counts as inactive or inconclusive;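 further: rhodamine fluorescence freed from ubiquitin-rhodamine substrate followed over time; top concentration of the series differs between compounds; on the % scale 0 is the no-effect control and ±100 the full control effect; nearly all actives have a fitted effect of over 35% in size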); conditions: purified USP1/UAF1, Ub-rhodamine cleavage fluorescence; series mostly up to 54.9 µM
Chain of Ubiquitin carboxyl-terminal hydrolase 1 (Homo sapiens) (O94782 whole entry, looked up): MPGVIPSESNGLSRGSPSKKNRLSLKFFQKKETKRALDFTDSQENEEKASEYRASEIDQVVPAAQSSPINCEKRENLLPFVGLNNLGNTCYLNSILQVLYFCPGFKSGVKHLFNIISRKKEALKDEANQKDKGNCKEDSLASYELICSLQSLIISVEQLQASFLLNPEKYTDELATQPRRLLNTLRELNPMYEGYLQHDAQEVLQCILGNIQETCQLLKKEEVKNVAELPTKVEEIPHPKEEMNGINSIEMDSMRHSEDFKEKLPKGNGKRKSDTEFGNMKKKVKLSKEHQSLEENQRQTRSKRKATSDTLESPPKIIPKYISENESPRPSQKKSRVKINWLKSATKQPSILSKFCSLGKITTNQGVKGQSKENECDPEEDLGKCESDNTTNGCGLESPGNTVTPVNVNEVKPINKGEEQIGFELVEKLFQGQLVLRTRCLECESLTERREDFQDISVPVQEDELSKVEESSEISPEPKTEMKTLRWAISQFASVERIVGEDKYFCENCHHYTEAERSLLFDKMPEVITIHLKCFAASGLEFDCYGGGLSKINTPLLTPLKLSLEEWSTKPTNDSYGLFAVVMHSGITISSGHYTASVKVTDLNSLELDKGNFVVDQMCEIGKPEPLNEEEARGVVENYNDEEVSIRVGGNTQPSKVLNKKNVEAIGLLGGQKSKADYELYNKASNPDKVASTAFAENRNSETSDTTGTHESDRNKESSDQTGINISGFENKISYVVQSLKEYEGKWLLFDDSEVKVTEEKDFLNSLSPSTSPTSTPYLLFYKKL
Summary of the method: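 USP1/UAF1 complex (1nM) preincubated with compound 15 min at room temperature, then Ub-Rho substrate (150nM final) added. Fluorescence read kinetically at 480/540 nm, 6 reads every 60 seconds. Buffer: 50mM HEPES pH 7.8, 0.5mM EDTA, 0.1 mg/ml BSA, 1mM TCEP, 0.01% Tween-20.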

CC(C)NC(=O)N1CCCC2(CCN(C(=O)c3cccn3C)CC2)C1
inactive: Potency [1] > 11.4 µM | activity change, negative = inhibition [2] 4.84% | Potency [3] | activity change, negative = inhibition [4] -17.7% | activity, negative = inhibition [5] 14.5% | Potency [6] > 46 µM | Potency [7] | Potency [8] | Potency [9] | outcome [10]

Cn1cccc1C(=O)N1CCC2(CCCN(c3ccc(-c4ccccc4)cc3)C2)CC1
active: Potency [3] 15.8 µM
inactive: Potency [1] > 11.4 µM | activity change, negative = inhibition [2] 15.7% | activity change, negative = inhibition [4] -14.9% | activity, negative = inhibition [5] 3.39% | Potency [6] > 46 µM | Potency [8] | outcome [10]

O=C(Nc1ccccc1)N1CCC2(CC1)CCN(C(=O)c1cccc(F)c1)CC2
active: Potency [3] 10 µM | Potency [9] 12.6 µM
inactive: Potency [1] > 11.4 µM | activity change, negative = inhibition [2] 2.8% | activity change, negative = inhibition [4] 14.6% | activity, negative = inhibition [5] -12.9% | Potency [6] > 46 µM | Potency [7] | Potency [8] | Potency [11] | activation [12] -13.7% | outcome [10]

N#Cc1cccc(NC(=O)N2CCCC3(CCN(C(=O)c4cnccn4)CC3)C2)c1
inactive: Potency [1] > 11.4 µM | activity change, negative = inhibition [2] -1.03% | activity change, negative = inhibition [4] -9.23% | activity, negative = inhibition [5] 0.635% | Potency [6] > 46 µM | Potency [7] | Potency [9] | activation [12] 0.071% | outcome [10]
active: Potency [3] 20 µM

O=C(Nc1cccc(F)c1)N1CC[C@@]2(CCCN(S(=O)(=O)c3ccccc3)C2)C1
inactive: Potency [1] > 11.4 µM | activity change, negative = inhibition [2] -21% | activity change, negative = inhibition [4] 7.62% | activity, negative = inhibition [5] -7.95% | Potency [6] > 46 µM | Potency [7] | Potency [8] | Potency [9] | outcome [10]
active: Potency [3] 15.8 µM

O=C(Nc1cccc(F)c1)N1CC[C@@]2(CCCN(C(=O)c3cnccn3)C2)C1
inactive: Potency [1] > 11.4 µM | activity change, negative = inhibition [2] 4.63% | Potency [3] | activity change, negative = inhibition [4] 12.9% | activity, negative = inhibition [5] 2.65% | Potency [6] > 46 µM | Potency [7] | Potency [8] | Potency [9] | outcome [10]

COCC(=O)N1CCC2(CCCN(c3cccc(-c4ccccc4)c3)C2)CC1
active: Potency [3] 15.8 µM
inactive: Potency [1] > 11.4 µM | activity change, negative = inhibition [2] -22.8% | activity change, negative = inhibition [4] 17% | activity, negative = inhibition [5] -10.6% | Potency [6] > 46 µM | Potency [7] | Potency [9] | outcome [10]

COc1ccc(-n2c(=O)c(-c3ccc(Cl)cc3)nc3cncnc32)cc1
inactive: Potency [1] > 11.4 µM | activity change, negative = inhibition [2] -19.6% | activity change, negative = inhibition [4] -2.56% | activity, negative = inhibition [5] -6.47% | Potency [6] > 46 µM | Potency [7] | Potency [9] | outcome [10]
active: Potency [3] 5.01 µM

COc1ccc(Oc2ncc3nc(-c4cccs4)c(=O)n(-c4ccccc4)c3n2)cc1
active: Potency [3] 3.16 µM | Potency [11] 2.51 µM | Potency [12] 2.51 µM
inactive: Potency [1] > 11.4 µM | activity change, negative = inhibition [2] 21.1% | activity change, negative = inhibition [4] 8.33% | Potency [13] > 9.22 µM | Potency [6] > 46 µM | Potency [7] | Potency [8] | Potency [9] | outcome [10]

COC(=O)N1CCC2(CCCN(Cc3ccccc3)C2)CC1
inactive: Potency [1] > 11.4 µM | activity change, negative = inhibition [2] -5.44% | Potency [3] | activity, negative = inhibition [5] 2.77% | Potency [6] > 46 µM | Potency [7] | Potency [8] | outcome [10]

O=C(c1ccncc1)N1CCC2(CC1)CCN(c1ncccn1)CC2
active: Potency [3] 20 µM | Potency [14] 2.51 µM
inactive: Potency [1] > 11.4 µM | activity change, negative = inhibition [2] -2.2% | activity change, negative = inhibition [4] 11.7% | Potency [6] > 46 µM | Potency [7] | Potency [8] | outcome [10]

Cc1cnc(CNc2nc(-c3ccc(C(=O)N(C)C)cc3)nc3ccccc23)cn1
inactive: Potency [1] > 11.4 µM | activity change, negative = inhibition [2] -29.1% | activity, negative = inhibition [5] -7.91% | Potency [13] > 46 µM | Potency [6] > 46 µM | Potency [7] | Potency [8] | Potency [9] | Potency [15] | outcome [16] | Potency [17] | outcome [10]
active: Potency [3] 25.1 µM

O=C(c1cnccn1)N1CCC2(CC1)CN(c1cccc(-c3ccccc3)c1)C2
active: Potency [3] 15.8 µM
inactive: Potency [1] > 11.4 µM | activity change, negative = inhibition [2] -8.05% | activity change, negative = inhibition [4] -5.73% | Potency [6] > 46 µM | Potency [8] | Potency [9] | outcome [10]
